Laboratory results as given in PubChem BioAssay (NCI).
“And” between values parts separate entries of the source, which are not always exact repeats. Equal entries are not always repeated. The panel holds about 83,000 compounds, 20% with a hit somewhere; the sample as a whole holds those more often.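 Values shown are percent growth following 48 h exposure of cells in 96-well plates to a single concentration of compound; below 10 was considered active.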

What was measured:
Test in all cases: NCI-60 one-dose screen, 48 h (100 = growth as untreated, 0 = no growth, -100 = all killed)
Conditions in all cases: 10 µM unless noted
SK-MEL-2 melanoma = test system: SK-MEL-2 melanoma
EKVX NSCLC = test system: EKVX NSCLC
SN12C renal = test system: SN12C renal
UO-31 renal = test system: UO-31 renal
TK-10 renal = test system: TK-10 renal
ACHN renal = test system: ACHN renal
CAKI-1 renal = test system: CAKI-1 renal
A498 renal = test system: A498 renal
CCRF-CEM leukemia = test system: CCRF-CEM leukemia
MOLT-4 leukemia = test system: MOLT-4 leukemia

Measured: growth

O=P(O)(O)OC1C(OP(=O)(O)O)C(OP(=O)(O)O)C(OP(=O)(O)O)C(OP(=O)(O)O)C1OP(=O)(O)O.[Cu+2] (stereo not given)
inactive: SK-MEL-2 melanoma 92.9% | EKVX NSCLC 126% | SN12C renal 87.4% | UO-31 renal 98.2% | TK-10 renal 118% | ACHN renal 99.7% | CAKI-1 renal 113% | A498 renal 85.3% | CCRF-CEM leukemia 101% | MOLT-4 leukemia 98.9%

O=c1[nH]c(=O)n(C2OC(CO)C(O)C2O)cc1I (stereo not given)
inactive: SK-MEL-2 melanoma 124% | EKVX NSCLC 100% and 98.9% | SN12C renal 94.8% and 99% | UO-31 renal 77.7% and 87.1% | TK-10 renal 102% and 125% | ACHN renal 111% and 117% | CAKI-1 renal 95.9% and 97.9% | A498 renal 97.5% and 120% | CCRF-CEM leukemia 95.5% | MOLT-4 leukemia 84.8% and 111%

CCCCOC1NC(=O)NC(=O)C1(F)C(=O)OCC (stereo not given)
inactive: SK-MEL-2 melanoma 97.8% and 101% | EKVX NSCLC 74.8% | SN12C renal 90.2% and 59.9% | UO-31 renal 55.2% and 51.3% | TK-10 renal 65.5% and 71.7% | ACHN renal 82% and 67.4% | CAKI-1 renal 45.3% and 62.3% | A498 renal 78.9% and 112% | CCRF-CEM leukemia 72.6% | MOLT-4 leukemia 92% and 65.2%

ON=C(C1CCCCC1)C1CCCCC1
inactive: SK-MEL-2 melanoma 107% | EKVX NSCLC 97.8% | SN12C renal 99.9% | UO-31 renal 89.3% | TK-10 renal 90.2% | ACHN renal 101% | CAKI-1 renal 87.4% | A498 renal 94.7% | CCRF-CEM leukemia 99.8% | MOLT-4 leukemia 114%

COc1cc(NCCCCCNC(C)C)c2ncccc2c1
inactive: SK-MEL-2 melanoma 93.1% and 66.7% | EKVX NSCLC 95.5% and 105% | SN12C renal 93.5% and 83.6% | UO-31 renal 59.7% and 45.4% | TK-10 renal 91.9% and 90.1% | ACHN renal 100% and 90.5% | CAKI-1 renal 91.6% and 92.5% | A498 renal 77.2% | CCRF-CEM leukemia 106% and 117% | MOLT-4 leukemia 104% and 88%

CCOCCC(=O)O
inactive: SK-MEL-2 melanoma 109% | EKVX NSCLC 98.8% | SN12C renal 103% | UO-31 renal 102% | TK-10 renal 103% | ACHN renal 110% | CAKI-1 renal 102% | A498 renal 80.1% | CCRF-CEM leukemia 98.9% | MOLT-4 leukemia 116%

S=c1nn[nH]n1C1CCCCC1
inactive: SK-MEL-2 melanoma 129% | EKVX NSCLC 106% | SN12C renal 105% | UO-31 renal 100% | TK-10 renal 118% | ACHN renal 109% | CAKI-1 renal 108% | A498 renal 87.5% | CCRF-CEM leukemia 93.9% | MOLT-4 leukemia 115%

COc1ccc(CCl)c(C)c1OC
inactive: SK-MEL-2 melanoma 104% | EKVX NSCLC 104% | SN12C renal 98.2% | UO-31 renal 89.7% | TK-10 renal 102% | ACHN renal 110% | CAKI-1 renal 101% | A498 renal 89.5% | CCRF-CEM leukemia 97.3% | MOLT-4 leukemia 104%

Cc1cc(O)c(C(C)C)cc1N=O
inactive: SK-MEL-2 melanoma 103% and 111% | EKVX NSCLC 101% and 102% | SN12C renal 95.7% and 105% | UO-31 renal 106% and 92.5% | TK-10 renal 101% and 99.7% | ACHN renal 95% and 91.5% | CAKI-1 renal 104% and 107% | A498 renal 94.8% and 95.5% | CCRF-CEM leukemia 90.3% | MOLT-4 leukemia 98.1%

Cc1ccc(NC(=S)N/C=C(\c2ccccc2)S(=O)Cc2ccccc2)c(C)c1 (stereo not given)
inactive: SK-MEL-2 melanoma 103% | EKVX NSCLC 86.7% | SN12C renal 98.9% | UO-31 renal 80.2% | TK-10 renal 109% | ACHN renal 103% | CAKI-1 renal 87.5% | A498 renal 103% | CCRF-CEM leukemia 97.3% | MOLT-4 leukemia 94.3%

O=C(O)C#Cc1ccc(Cl)cc1
inactive: SK-MEL-2 melanoma 98.4% | EKVX NSCLC 104% | SN12C renal 98.4% | UO-31 renal 95.6% | TK-10 renal 109% | ACHN renal 103% | CAKI-1 renal 95.4% | A498 renal 73.1% | CCRF-CEM leukemia 103% | MOLT-4 leukemia 87.5%

CC(C)=NOC(C)C(=O)O (stereo not given)
inactive: SK-MEL-2 melanoma 107% | EKVX NSCLC 95.9% | SN12C renal 94.1% | UO-31 renal 97.5% | TK-10 renal 104% | ACHN renal 102% | CAKI-1 renal 104% | A498 renal 89.2% | CCRF-CEM leukemia 103% | MOLT-4 leukemia 105%

C(=N\OCCc1ccccc1)/c1ccccn1
inactive: SK-MEL-2 melanoma 124% and 104% | EKVX NSCLC 115% and 106% | SN12C renal 119% and 109% | UO-31 renal 109% and 98% | TK-10 renal 93.3% and 89.5% | ACHN renal 110% and 107% | CAKI-1 renal 105% and 100% | A498 renal 96.3% and 85.7% | CCRF-CEM leukemia 106% and 94.6% | MOLT-4 leukemia 101% and 93.1%

CC(NC(=O)CCl)c1ccccc1 (stereo not given)
inactive: SK-MEL-2 melanoma 104% | EKVX NSCLC 99% | SN12C renal 110% | UO-31 renal 98.8% | TK-10 renal 98.8% | ACHN renal 106% | CAKI-1 renal 101% | A498 renal 83.9% | CCRF-CEM leukemia 105% | MOLT-4 leukemia 101%
